Compound activity deposited in PubChem BioAssay by National Center for Advancing Translational Sciences (NCATS).
NTMT1 inhibitor – Primary qHTS for Inhibitors of N-terminal methyltransferase 1 (NTMT1): MTaseGlo Assay; N-terminal Xaa-Pro-Lys N-methyltransferase 1 (Homo sapiens), Q9BV86; hit rate 2.5% among 59,000; NTMT1 MTase-Glo SAH luminescence, purified enzyme; Potency, µM (titrated, usually from 114 µM), without a hit: at the top dose activity change, negative = inhibition, actives largely listed as inhibitors;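 also: potency is read from the fitted curve at half-maximal effect; plate controls were DMSO vehicle for no effect and no enzyme for full effect; nearly all actives have a fitted effect of over 65% in size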
HTT-AS promoter – Primary qHTS for Identification of Small Molecule Activators of Huntingtin-Antisense Promoter Activity | Potency, µM (highest dose often 57.5 µM), inactives show top-dose activity change, positive = activation, actives largely listed as activators | hit rate 0.24% among 48,000 | HEK293 HTT-AS promoter firefly luciferase reporter, 24 h; response scale: percent change from vehicle, -100% = no light; also: potency is read from the fitted curve at half-maximal effect; nearly all actives have a fitted effect of over 55% in size
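Firefly luciferase signal from promoter-reporter HEK293 cells was scaled between vehicle (0%) and zero RLU (-100%). Compounds were tested at final concentrations of up to 57.5 uM over 24 h at 37 degrees C. PTC124 at 50 uM final served as control inhibitor.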
PTAP-TSG101 blk – qHTS Validation Assay for Inhibitors of HIV-1 Budding by Blocking the Interaction of PTAP/TSG101: Sytravon Library Screen; Potency, µM (titrated, usually from 115 µM), most hits filed as inhibitors; AID 1347069, 2019; Fluorescence polarization, FITC-PTAP peptide/Tsg101, 20 min; 44,000 tested, under 10 active; also: potency is read from the fitted curve at half-maximal effect; 0% is about no effect
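FITC-labeled PTAP peptide (50 nM final) binding to Tsg101 binding domain (10 uM final) read by fluorescence polarization after 20 min at r.t. in HEPES pH 7.5 buffer. Actives by CRC class, <25 µM.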
HTT prom inh – Primary qHTS for Identification of Small Molecule Inhibitors of Huntingtin Promoter Activity; HEK293 HTT promoter firefly luciferase reporter, 24 h; Potency, µM (titrated, usually from 57.5 µM), without a hit: at the highest dose activity change, negative = inhibition, most hits filed as inhibitors; hit rate 0.93% among 48,000; AID 1508623, 2021; also: potency is read from the fitted curve at half-maximal effect; nearly all actives have a fitted effect of over 50% in size
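Quantitative HTS used concentration series of up to 57.5 uM final on HEK293 luciferase reporter cells, 24 h at 37 degrees C. Readout was Dual-Glo firefly luminescence.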
GALK inhibitor – qHTS Assay for Inhibitors of Human Galactokinase (GALK): NCGC Sytravon Library Screen. P51570. recombinant GALK, Kinase-Glo ATP luminescence, 1 h. Potency, µM (top dose mostly 57.5 µM), for inactives: at the top dose activity, negative = inhibition, hits mostly inhibitors. 44,000 tested, under 10 active;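 also: plate controls were full GALK reaction for no effect and reaction lacking GALK for full effect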
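Human GALK (5 nM) was incubated with 35 uM ATP and 100 uM galactose in 20 mM HEPES pH 8.0 with MgCl2, NaCl, DTT and BSA for 1 h at room temperature. Remaining ATP was measured by Kinase-Glo Plus luminescence.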
SKOV3 invasion – Primary qHTS assay for Inhibitors of ovarian cancer metastasis using an organotypic tumor microenvironment (TME) model; SKOV3ip1-GFP adhesion/invasion on 3D omental model, fluorescence; Potency, µM (doses to about 45.8 µM), inactives show top-dose activity change, negative = inhibition, hits mostly inhibitors; hit rate 0.1% among 46,000;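 also: potency is read from the fitted curve at half-maximal effect; plate controls were DMSO wells for no effect and tomatine positive control wells for full effect; nearly all actives have a fitted effect of over 65% in size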
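A 3D layer of primary human omental fibroblasts, mesothelial cells, fibronectin and collagen I, grown 48 hr, received SKOV3ip1-GFP cells in serum-free medium plus compounds at 0.36-46 umol/L. After 2 hr RT and 16 hr 37 C, fixed adherent GFP cells were counted; normalized to DMSO and tomatine.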
DYRK1A inh-1 – Assay for Inhibitors of Dual-Specificity Tyrosine-(Y)-Phosphorylation Regulated Kinase 1A (Kinase-Glo assay); AID 2705, 2010; recombinant DYRK1A, Kinase-Glo ATP depletion luminescence; shares compounds with NTMT1 inhibitor; hit rate 80% among 100; Potency, µM (highest dose often 76.9 µM), without a hit: at the highest dose activity change, negative = inhibition, hits mostly inhibitors
CLK4 inh-1 – Confirmation Assay for Inhibitors of CDC-like Kinase 4 (Kinase-Glo Assay): SAR round 2; shares compounds with NTMT1 inhibitor; recombinant Clk4, Kinase-Glo ATP luminescence, 4.5 h; Potency, µM (titrated, usually from 76.9 µM), without a hit: at the highest dose activity, negative = inhibition, actives largely listed as inhibitors; hit rate 90% among 90; AID 493204, 2011
Target sequence (Q9HAZ1 whole entry, looked up): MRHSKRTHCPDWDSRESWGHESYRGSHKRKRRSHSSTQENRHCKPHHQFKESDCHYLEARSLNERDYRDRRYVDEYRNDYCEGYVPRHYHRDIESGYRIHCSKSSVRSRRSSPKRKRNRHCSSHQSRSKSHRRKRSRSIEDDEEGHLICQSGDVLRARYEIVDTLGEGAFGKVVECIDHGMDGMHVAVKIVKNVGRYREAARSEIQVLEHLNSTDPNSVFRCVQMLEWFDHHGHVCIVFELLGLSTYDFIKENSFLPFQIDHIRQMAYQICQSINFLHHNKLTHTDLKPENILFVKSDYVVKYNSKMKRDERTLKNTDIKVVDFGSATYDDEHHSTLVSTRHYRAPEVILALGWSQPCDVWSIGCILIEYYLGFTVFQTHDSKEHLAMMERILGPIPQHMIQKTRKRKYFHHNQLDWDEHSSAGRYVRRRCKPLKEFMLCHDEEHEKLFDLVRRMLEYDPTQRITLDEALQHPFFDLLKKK
CLK4 inh-2 – Kinase Inhibition Study on Inhibitors of CDC-like Kinase 4 (Reaction Biology data): SAR round 2; shares compounds with NTMT1 inhibitor; Reaction Biology kinase assay, 10 uM ATP; Potency, µM, hits mostly inhibitors; hit rate 100% among 65; AID 504421, 2011; calls by dose curve
DYRK1A inh-2 – Kinase Inhibition Study on Inhibitors of Dyrk1a (Reaction Biology data) | AID 504424, 2011 | Potency, µM, actives largely listed as inhibitors | hit rate 90% among 65 | shares compounds with NTMT1 inhibitor | Reaction Biology kinase assay, 10 uM ATP;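 active = compounds that showed inhibition of Dyrk1a and received a fitted potency; inactive = compounds that showed no inhibition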
CLK2 RBC – Kinase Inhibition Study on Inhibitors of CDC-like Kinase 2 (Reaction Biology data) | shares compounds with NTMT1 inhibitor | hit rate 90% among 65 | Potency, µM, hits mostly inhibitors | AID 504427, 2011 | Reaction Biology kinase assay, 10 uM ATP;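 active = compound that inhibits Clk2 kinase in the dose series, with an IC50 potency reported; inactive = no inhibition seen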
CLK3 inh – Kinase Inhibition Study on Inhibitors of CDC-like Kinase 3 (Reaction Biology data); shares compounds with NTMT1 inhibitor; recombinant CLK3 kinase assay, 10 uM ATP; Potency, µM, hits mostly inhibitors; hit rate 40% among 65; AID 504428, 2011;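 active = compounds that inhibited Clk3 enough in the ten-dose series to give a half-maximal potency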
DYRK1B inh – Kinase Inhibition Study on Inhibitors of Dyrk1b (Reaction Biology data); shares compounds with NTMT1 inhibitor; Recombinant Dyrk1b kinase assay, 10 uM ATP; Potency, µM, usual class: inhibitors; hit rate 80% among 65; AID 504429, 2011;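 active = compounds whose dose response shows an inhibitor phenotype against the kinase Dyrk1b; inactive = compounds showing no inhibitor phenotype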
CLK1 RBC – Kinase Inhibition Study on Inhibitors of CDC-like Kinase 1 (Reaction Biology data) | recombinant Clk1 kinase assay, 10 uM ATP | shares compounds with NTMT1 inhibitor | Potency, µM, usual class: inhibitors | hit rate 90% among 65 | AID 504430, 2011;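 active = compounds that block the splicing kinase Clk1 enough to give a fitted half-inhibition concentration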
NNMT counter – Counterscreen qHTS for Inhibitors of N-terminal methyltransferase 1 (NTMT1): NNMT MTaseGlo assay; shares compounds with NTMT1 inhibitor; NNMT MTase-Glo luminescence, SAH detection; Potency, µM (highest dose often 57.1 µM), for inactives: top-dose activity, negative = inhibition, hits mostly inhibitors; hit rate 10% among 120; AID 1645878, 2021
Target sequence (P40261 whole entry, looked up): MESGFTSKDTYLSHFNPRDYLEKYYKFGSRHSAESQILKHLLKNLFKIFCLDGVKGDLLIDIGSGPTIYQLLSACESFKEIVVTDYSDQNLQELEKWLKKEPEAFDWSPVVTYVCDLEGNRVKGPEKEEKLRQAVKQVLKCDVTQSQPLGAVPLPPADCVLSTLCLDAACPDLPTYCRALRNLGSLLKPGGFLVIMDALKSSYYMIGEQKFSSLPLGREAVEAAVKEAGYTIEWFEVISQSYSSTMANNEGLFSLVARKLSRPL
* = called active by the depositor; i = inactive; u = inconclusive; x = not tested or not shown; [ ] = remark or other dose. Only some compounds are listed: those with a hit (about 2.5% of all), similar ones and a draw of the others. Unless noted, calls follow the shape of the dose curve; as a rule, active = well fitted curve in the direction sought with a large enough effect; inconclusive = small, poorly fitted or top-dose-only effect, or another doubt; inactive = no such curve, though single readings can be large; an effect the other way counts as inactive or inconclusive.

SMILES	NTMT1 inhibitor	HTT-AS promoter	PTAP-TSG101 blk	HTT prom inh	GALK inhibitor	SKOV3 invasion	NNMT counter	others
O=c1nc(-c2ccccn2)sc2ccccc12	20µM*	x	x	x	x	x	u
CC(C)Oc1ccc(-c2nn([C@@H](C)c3oc4ccc(F)cc4c(=O)c3-c3cccc(F)c3)c3ncnc(N)c23)cc1F	11%	x	x	x	x	x	x
CCOc1ccc(CCN(C)C(=O)c2cc3sccc3n2Cc2ccccc2)cc1OCC	11%	x	x	x	x	x	x
COc1ccc(-c2cc(C(=O)N3CCN(c4ccccc4OC)CC3)c3cc(C(C)C)ccc3n2)cc1	7%	-23%	i	u	0%	-3%	x
Cc1cccc(CNc2ncnc3ccc(-c4cccnc4)cc23)c1	-10%	x	x	x	x	x	x
O=C(Nc1ccc(N2CCC(N3CCCCC3)CC2)c(C(=O)O)c1)c1ccc(Br)cc1	u	0%	i	-11%	2%	1%	x
c1nc(NCCc2cnc[nH]2)c2ccc(-c3ccc4c(c3)OCO4)cc2n1	-18%	x	x	x	x	x	x	DYRK1A inh-1=23µM*
N#Cc1nc(Nc2cc(F)cc(F)c2)c2ncn(CCN3CCCC3)c2n1	-8%	x	x	x	x	x	x
CC(=O)c1ccc(-c2ccc3ncnc(NCc4ccc(C)o4)c3c2)o1	u	x	x	x	x	x	x	CLK4 inh-1=0.29µM*;CLK4 inh-2=0.56*;DYRK1A inh-2=5.8µM*;CLK2 RBC=6.9µM*;CLK3 inh=i;DYRK1B inh=10µM*;CLK1 RBC=7µM*
CC[C@@H](C)Nc1cc(C(=O)NC2CC3CC[C@@H](C2)N3c2ccc(C(=O)C3CC3)cn2)c(C)cc1C(N)=O (some centres not stated)	4%[57.5 µM]	x	x	x	x	x	-21%
Cc1sc(C)c2c1C(=O)NS2(=O)=O	6%	x	x	x	x	x	x
O=C(Nc1ccc(S(=O)(=O)C(F)(F)F)cc1)C1=CCN(c2ncccc2C(F)(F)F)CC1	9%[57.5 µM]	x	x	x	x	x	-12%
COc1cccc(Nc2ncc3nc(-c4cn(C)c5ccccc45)c(=O)n(CCC#N)c3n2)c1	x	x	x	x	x	x	x	CLK4 inh-1=u
Cc1nc(CNc2ncnc3ccc(-c4ccoc4)cc23)cs1	u	x	x	x	x	x	x	DYRK1A inh-1=3.7µM*
COc1c(C(C)C)c(O)c(O)c2c1C(OC)[C@H]1OC(=O)[C@@]23CCCC(C)(C)[C@H]13 (some centres not stated)	12%[29.8 µM]	x	x	x	x	x	-10%[38.3 µM]
CC(C)Oc1ccc(C(=O)Nc2ccc(-c3nc4ccccc4[nH]3)cc2)cc1	-4%[57.5 µM]	x	x	x	x	x	x
c1nc(NCC2CCCC2)c2cc(-c3ccc4c(c3)OCO4)ccc2n1	u	x	x	x	x	x	x	DYRK1A inh-1=0.065µM*
CCn1c(=O)c(-c2ccn[nH]2)cc2c(C)nc(N)nc21	-5%[57.5 µM]	x	x	x	x	x	-14%
CN1CCCC1CCNc1ncnc2ccc(-c3ccc4c(c3)OCO4)cc12 (configuration not stated)	-29%[57.5 µM]	x	x	x	x	x	x	DYRK1A inh-1=4.1µM*;CLK4 inh-2=7.1*;DYRK1A inh-2=5.6µM*;CLK2 RBC=8.6µM*;CLK3 inh=i;DYRK1B inh=8.2µM*;CLK1 RBC=5.2µM*
CCNC(=O)c1ccc(-c2ccc3ncnc(NCc4ccc(C)o4)c3c2)o1	u	x	x	x	x	x	x	CLK4 inh-1=0.52µM*;CLK4 inh-2=1.4*;DYRK1A inh-2=6.3µM*;CLK2 RBC=4.2µM*;CLK3 inh=i;DYRK1B inh=6.7µM*;CLK1 RBC=5.4µM*
